Unmarked numbers belong to inactive results.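 Rule for the calls: active = AUC reduced over 20% with Padj below 0.05 in at least 2 of 3 replicates; inactive = otherwise.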
test system: Akkermansia muciniphila; assay: growth AUC relative to DMSO control (median of replicates) (fraction); higher = more growth (less inhibition), active = hit call of the paper; details: 20 µM; 24 h
Method in brief: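 Area under the growth curve was normalised to the plate median of solvent-only wells, or to row and column medians on the industrial chemical plate. Growth curves came from anaerobic gut bacterial monocultures in mGAM at 37 °C, seeded at OD600 0.05 with 20 µM compound (1% DMSO), and read at OD600 hourly for 24 h with the minimum OD set to 0. The value is the median of three biological replicates grown on separate days.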

Structure (SMILES)	growth AUC
CCS(=O)(=O)c1nc2ccccn2c1S(=O)(=O)NC(=O)Nc1nc(OC)cc(OC)n1	1.1
C[Si](Cn1cncn1)(c1ccc(F)cc1)c1ccc(F)cc1	0.895
CCSC(=O)N1CCCCCC1	0.873
O=[N+]([O-])c1ccc(Oc2ccc(C(F)(F)F)cc2[N+](=O)[O-])cc1	0.834
CC#Cc1cc(C)nc(Nc2ccccc2)n1	1.08
COP(=O)(OC)OC1=C(Cl)C2C=CCC12 (centres undefined)	1.03
CCC(C)[C@H]1O[C@]2(C=C[C@@H]1C)C[C@@H]1C[C@@H](C/C=C(\C)[C@@H](O[C@H]3C[C@H](OC)[C@@H](O[C@H]4C[C@H](OC)[C@@H](O)[C@H](C)O4)[C@H](C)O3)[C@@H](C)/C=C/C=C3\CO[C@@H]4[C@H](O)C(C)=C[C@@H](C(=O)O1)[C@]34O)O2.CO[C@H]1C[C@H](O[C@H]2[C@H](C)O[C@@H](O[C@@H]3/C(C)=C/C[C@@H]4C[C@@H](C[C@]5(C=C[C@H](C)[C@@H](C(C)C)O5)O4)OC(=O)[C@@H]4C=C(C)[C@@H](O)[C@H]5OC/C(=C\C=C\[C@@H]3C)[C@]54O)C[C@@H]2OC)O[C@@H](C)[C@@H]1O (some centres undefined)	1.22
C[C@@H](Oc1ccc(Oc2nc3ccc(Cl)cc3o2)cc1)C(=O)O	1.03
N#Cc1cc(I)c(O)c(I)c1	0.914
CCc1cnc(C2=NC(C)(C(C)C)C(=O)N2)c(C(=O)O)c1 (centres undefined)	0.891
CON(C)C(=O)Nc1ccc(Cl)cc1	0.997
COCC(=O)N(c1c(C)cccc1C)C(C)C(=O)OC (centres undefined)	1.11
O=C1C[C@@H]2OCC=C3CN4CC[C@]56c7ccccc7N1[C@H]5[C@H]2[C@H]3C[C@H]46	0.985
CC(C)=CC1C(C(=O)OCN2C(=O)C3=C(CCCC3)C2=O)C1(C)C (centres undefined)	0.932
CCOP(=O)(SC(C)CC)SC(C)CC (centres undefined)	0.94
Oc1ccc(Cl)c(Cl)c1Cl	0.923
CSc1nnc(C(C)(C)C)c(=O)n1N	0.996
Oc1c(Cl)ccc(Cl)c1Cl	1.04
CCC1COC(Cn2cncn2)(c2ccc(Cl)cc2Cl)O1 (centres undefined)	0.893
O=[N+]([O-])/N=C1\NCCN1Cc1ccc(Cl)nc1	0.979

Structure (SMILES)	growth AUC
CCCCCCCCCCCCCN1CC(C)OC(C)C1 (centres undefined)	0.931
O=[N+]([O-])c1ccc(Oc2ccc(Cl)cc2Cl)cc1	1.09
COc1cc(OC)nc(NC(=O)NS(=O)(=O)c2cc(NC=O)ccc2C(=O)N(C)C)n1	0.976
C[N+](C)(C)CCCl.[Cl-]	1.06
O=c1ccc(=O)[nH][nH]1	1.2
CCC(C)(c1ccc(O)cc1)c1ccc(O)cc1	0.984
Cc1cc(C(F)(C(F)(F)F)C(F)(F)F)ccc1NC(=O)c1cccc(I)c1C(=O)NC(C)(C)CS(C)(=O)=O	1.06
CN(C)C(=O)Nc1ccc(Cl)cc1	0.948
O=C(O)C1(O)c2ccccc2-c2ccc(Cl)cc21 (centres undefined)	0.865
N#CCNC(=O)c1cnccc1C(F)(F)F	0.888
CCOP(=S)(OCC)Oc1nc(Cl)n(C(C)C)n1	1.04
CCCCN(CC)C(=O)SCCC	0.957
c1coc(-c2nc3ccccc3[nH]2)c1	1.03
CC(C)Nc1nc(Cl)nc(NC(C)C)n1	0.954
CN=C=S	0.945
Clc1ccc(Cl)c(Cl)c1	1.04
O=C1C2(Cl)C3(Cl)C4(Cl)C(Cl)(Cl)C5(Cl)C3(Cl)C1(Cl)C5(Cl)C24Cl (centres undefined)	0.849
Nc1ccncc1	0.943
O=C(O)c1cc(Cl)ccc1Cl	0.97
